According to PubChem BioAssay AID504834 (National Center for Advancing Translational Sciences (NCATS), 2011):
Hit rate of the full screen: of about 320,000 compounds, about 22,000 (6.9%) were called active. Not shown: some 27% with an inconclusive outcome. The sample as a whole holds a higher share of actives than the screen did. Unmarked numbers belong to inactive results. Calls follow the shape of the dose curve; as a rule, active = well fitted inhibition curve with a large enough effect; inconclusive = small, poorly fitted or top-dose-only effect, or another doubt; inactive = no such curve, though single readings can be large or run the other way.

Assay: Primary qHTS for delayed death inhibitors of the malarial parasite plastid, 96 hour incubation
Conditions: P. falciparum luciferase reporter growth; series mostly up to 28.7 µM; activity change, negative = inhibition: at the top concentration
Outline: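 Readout is luminescence from an integrated firefly luciferase in P. falciparum. Red cells, 2% hematocrit and 0.05% parasitemia final, were cultured with compound through two parasite generations (96 hours) at 37 C, 5% CO2.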
% is scaled to controls: 0 for no effect and ±100 for the full control effect; potency is read from the fitted curve at half-maximal effect.

Compound	activity change, negative = inhibition	Potency
CCOC(=O)c1c(C)n(C)c2ccc(OC)c(NS(=O)(=O)CC)c12	-42.6%	
CCOc1ccc(N(C)Cc2cc(=O)oc3ccc(OC)cc23)cc1	-27.9%	
O=C(Nc1cccc(Br)c1)c1ccc2snnc2c1	-23.8%	
CCCN(c1ccc(C)cc1)c1nc(=O)c2cccnc2s1		6.57 µM (active)
COc1ccc(CCNS(=O)(=O)c2cccc([N+](=O)[O-])c2)cc1	2.6%	
COc1ccc(NC(=O)CSc2nncc(=O)n2N)cc1OC	8.56%	
CNC(=O)c1sc(NCc2ccccc2OC)nc1C	8.94%	
CN(C(=O)CCN1C(=O)/C(=C/c2ccccc2F)SC1=S)C1CCS(=O)(=O)C1 (centres undefined)	-30.6%	
C=CCn1c(SCc2c(C(=O)OC)sc(N)c2C(=O)OC)nnc1-c1ccc(Cl)cc1		3.29 µM (active)
CCC(=O)c1cn(CCOc2ccccc2OC)c2ccccc12		13.1 µM (active)
CCOc1ccc(Cn2nnc(C(=O)NCc3ccccc3)c2N)cc1	2.1%	
CC(C)CNC(=O)C(=O)NCC(c1ccc2c(c1)OCO2)N1CCOCC1 (centres undefined)	80.6%	
O=C(c1c(F)cccc1F)N1CCN(S(=O)(=O)c2ccc3c(c2)OCCO3)CC1	-5.48%	
O=C(C1CCN(C2CCN(Cc3ccc4cc(F)ccc4n3)CC2)CC1)N1CCCC1	16%	
Cc1c(C)c2ccc(OCC(=O)N3CCC(C(=O)O)CC3)c(C)c2oc1=O	3.28%	
O=C(COc1ccccc1Cl)N1CCCCCCC1	-12.9%	
Cc1nc2ccc(S(=O)(=O)NCC(=O)NCCN3CCCCC3C)cc2s1 (centres undefined)	-2.45%	
CCOC(=O)c1sc(NC(=O)c2ccncc2)nc1C		9.28 µM (active)
CCC1OC(c2ccc([N+](=O)[O-])cc2)=Nc2ccccc21 (centres undefined)	2.12%	
COc1cccc(OCc2cc(/C=N/NC(=O)c3nc(Cl)c(Cl)c(N)c3Cl)ccc2OC)c1		13.1 µM (active)
COc1cccc(NC(=O)CSc2nnc(-c3cccnc3)o2)c1	57.6%	
COc1ccc(NC(=O)CCCC2CCCCC2)c(OC)c1	108%	
CCc1ccc(OCC(=O)OC(C)C(=O)NC2CC2)cc1 (centres undefined)	0.306%	
CC(CN1CCOCC1)OC(=O)c1ccc(Cl)cc1Cl (centres undefined)	5.52%	
COc1ccc(CNC(=O)CSc2n[nH]c(N)n2)cc1OC	5.59%	
Cc1cnc(NC(=O)CSc2c(Cl)cccc2Cl)s1		10.4 µM (active)

Compound	activity change, negative = inhibition	Potency
CCCCNC(=O)C1CCC(=O)N1CCc1ccccc1 (centres undefined)	14.2%	
O=C(Nc1ccccc1Cl)Nn1cnnc1	22.9%	
C=CCN1C(=O)C(O)(CC(=O)c2ccc(Cl)cc2)c2ccccc21 (centres undefined)		14.7 µM (active)
CCCOc1ccc(C2NC(=O)NC(c3ccccc3)=C2C(C)=O)cc1OCC (centres undefined)		4.65 µM (active)
O=C(NC1CCN(Cc2ccccc2)CC1)c1c(F)cccc1F	84.5%	
Cc1cc(NC(=O)CCC(=O)N(CC(=O)NC2CCCC2)c2ccc(F)cc2)no1	40.9%	
O=C(N/N=C/c1cccc(OC(=O)c2ccc([N+](=O)[O-])cc2)c1)c1cccnc1	10.1%	
Cc1ccc(OCC(=O)NC(C)c2ccccc2)cc1C (centres undefined)		5.22 µM (active)
CC(C)c1ccc2c(c1)c(SC(C)(C)C)c(CC(C)(C)C(=O)O)n2Cc1ccc(Cl)cc1		7.38 µM (active)
Cn1cnc([N+](=O)[O-])c1Nc1ccccc1O	62.5%	
Cc1ccc(N(CC(=O)NCC2CCCO2)C(=O)CNS(=O)(=O)c2ccc(Cl)cc2)cc1 (centres undefined)	-13.8%	
O=C1Nc2ccccc2/C1=C/c1ccnc2ccccc12	0.418%	
C=CCNC(=O)c1ccc2c3n(nc2c1)-c1ccc(C)cc1CO3	64.3%	
O=C(NC1CCN(Cc2ccccc2)CC1)c1ccccc1F	202% [at 5.75 µM]	
O=C(COC(=O)Cc1ccccc1F)NCCc1ccccc1	12.9%	
O=C(NC1CCCCC1)c1cc(C2CC2)on1	90.7%	
O=S(=O)(NC1CCCCC1N1CCCCC1)c1ccc(Cl)cc1 (centres undefined)	2.85%	
CCOC(=O)c1ccc(N2C(=O)CC(N(C)Cc3ccccc3)C2=O)cc1 (centres undefined)		1.47 µM (active)
CCN(CC)S(=O)(=O)c1ccc2[nH]c(=O)cc(C(=O)N(C)C3CCS(=O)(=O)C3)c2c1 (centres undefined)	-24.5%	
Cc1ccc(/C=C2\SC(=S)N(CCC(=O)Nc3ccc(O)cc3)C2=O)cc1	46.5%	
O=C(N/N=C/c1c[nH]c2ccccc12)c1ccccc1O		11.7 µM (active)
O=C(CN1CCN(c2ccccc2)CC1)Nc1ccc(F)cc1	10.7%	
O=C(COc1ccccc1)Nc1nonc1NC(=O)COc1ccccc1	-1.51%	
CCc1ccc(-c2nn(-c3ccccc3)cc2CSC(=N)N)cc1	33.9%	
Cc1ccc(OCC(=O)N2CCN(C(=O)c3cccnc3)CC2)cc1	477%	
COc1cc(CNCc2ccc(OC)c3ccccc23)cc(OC)c1OC	-15.6%	

Compound	activity change, negative = inhibition	Potency
CCN(CC(=O)Nc1c(F)cccc1F)C(=O)c1cnc(C)cn1	26.6%	
COc1ccc(C(=O)CN2C(=O)NC3(CCc4ccccc43)C2=O)c(OC)c1 (centres undefined)	-18.2%	
COc1ccc(CCNC(=O)CSc2nnc(-c3cccc(F)c3)o2)cc1OC	278%	
Cc1ccc(S(=O)(=O)N2CCN(C(=O)N3CCOCC3)CC2)c(C)c1	0%	
C/C(=N\NC(=S)NCc1ccccc1)C1CCCCC1		6.57 µM (active)
Cc1nn(-c2ccccc2)c(Cl)c1/C=N/NC(=O)c1nn(C)cc1[N+](=O)[O-]	-22%	
Cc1cccc(NC(=O)CSc2nnc(CCNC(=O)OC(C)(C)C)o2)c1C	0.64%	
Cc1cnc(CN(C)C(=O)CC2C(=O)NCCN2Cc2cccc(F)c2F)[nH]1 (centres undefined)	4.66%	
COc1cccc(CN2CCNC(=O)C2CC(=O)N(C)CCc2ccccn2)c1 (centres undefined)	32.9%	
CC1(C)CC(=O)C=C(c2ccc(Cl)c(C(F)(F)F)c2)C1		5.86 µM (active)
Cc1cc(C)cc(NC(=O)COc2coc(CN3CCN(c4ccccc4)CC3)cc2=O)c1	-27.2%	
Cc1ccc(CN(C)Cc2cc(=O)oc3cc(C)c(Cl)cc23)cc1	1.06%	
COc1cccc(CNC(=O)c2nnn(CC(=O)Nc3cc(Cl)ccc3C)c2N)c1		3.7 µM (active)
O=C(Nc1ccc(F)cc1)C1CCN(C(=O)c2ccc([N+](=O)[O-])cc2)CC1	31.7% [at 5.75 µM]	
C=CCC1=C/C(=C\c2c(N)n3nc(CC(=O)N4CCOCC4)sc3nc2=O)C=C(OC)C1=O	-14.7%	
CSc1ccccc1NC(=O)c1cc(C2CC2)on1		7.38 µM (active)
Cc1cc(Cl)c2oc(C(=O)N(C)C(C)c3ccccn3)c(C)c2c1 (centres undefined)	-22.1%	
O=C(CN1CCN(S(=O)(=O)c2ccc(Cl)s2)CC1)N1CCCCC1	-16.4%	
CCOC(=O)c1c(C)[nH]c2c1-c1ccccc1C(=O)C2=O		1.47 µM (active)
CN(C)c1nc(Nc2ccc(Cl)c(Cl)c2)nc(N(C)C)n1	-16.4%	
COc1ccccc1N(CC(=O)N1CCCCC1)S(=O)(=O)c1ccccc1		11.7 µM (active)
O=C(NC1CCCC1)C1CC(=O)N(c2ccc(F)cc2)C1 (centres undefined)	-9.08%	
Cc1ccc(C)c(N2CCN(S(=O)(=O)c3c(C)[nH]c(C)c3C(=O)N3CCCC3)CC2)c1	-2.64%	
CN(C)C(=O)Oc1ccc(NC(=O)N2CCOCC2)cc1		3.29 µM (active)
Cc1ccc(S(=O)(=O)N/N=C(\c2ccccc2)C2CC2)cc1	-2.05%	
O=C(Cc1ccc(Br)cc1)NCCN1CCOCC1	0.209%	

Compound	activity change, negative = inhibition	Potency
COc1ccc(C)cc1NC(=O)CNCc1cccs1		11.7 µM (active)
COc1ccc(N2CCN(C(=O)CSc3nc4cc(OC)c(OC)cc4cc3C#N)CC2)cc1	79%	
O=C(CCS(=O)(=O)Cc1ccccc1)Nc1ccc2c(c1)OCCO2		2.94 µM (active)
O=C(O)CC/C(=C\c1cc2c(cc1Br)OCO2)c1nc2ccccc2s1	34.1%	
O=C(NC1CCN(Cc2ccccc2)CC1)c1cc(Br)c(Br)[nH]1		11.7 µM (active)
COC(=O)C1=C(c2ccc3ccccc3c2)C[C@@H]2CC[C@H]1N2C(=O)NCCO	-21.9%	
COc1ccc(NC(=O)NCc2ccc3c(c2)OCO3)c(OC)c1	83.2%	
Cc1cc2c(cc1S(=O)(=O)NCc1ccc(Cl)cc1)OCC(=O)N2	-23.1%	
Cc1nc2cc(NC(=O)Nc3cccc(F)c3)ccc2n1C	-38.2%	
CCOC(=O)c1c(S(=O)(=O)NCC(=O)Nc2ccc(C)cc2)c(C)n(C)c1C	-14.5%	
Cn1c2c(c(=O)n(C)c1=O)C(c1cccc(F)c1)C(C#N)=C(N)O2 (centres undefined)	21.7%	
O=C(NNC(=O)c1ccccc1[N+](=O)[O-])Nc1ccccc1C(F)(F)F		11.7 µM (active)
Cc1ccc(NC(=O)/C(=C\c2ccccc2)NC(=O)c2ccco2)cc1	19.5%	
CCc1ccc(NC(=O)Cn2nc(C)c([N+](=O)[O-])c2C)cc1	11.4%	
S=C(Nc1ccc(Br)cc1)NC1CCN(Cc2ccccc2)CC1	-20.3%	
O=C(NNC(=O)C(O)c1ccccc1)NC1CCCCC1 (centres undefined)	56.9%	
O=[N+]([O-])c1cc([N+](=O)[O-])c(Oc2cc(F)cc(F)c2F)cc1NN1CCCCC1	38.5%	
Cc1ccc(C(=O)CN2C(=O)NC3(CCc4ccccc43)C2=O)c(C)c1 (centres undefined)	3.08%	
C=Cn1cc[n+](CC(=O)c2ccc(OC)c(OC)c2)c1	-6.61%	
CC(=O)c1sc(N)nc1C	60.6%	
CCOc1ccc(N(CC(=O)NCC2CCCO2)S(=O)(=O)c2ccc(C)cc2)cc1 (centres undefined)	17.6%	
CCOC(=O)c1c(C)[nH]c(C(=O)NCc2ccccc2OC)c1C	55.2%	
CCCCn1c(N)c(N(CCC(C)C)C(=O)COC(=O)c2cccnc2OCC)c(=O)[nH]c1=O	52.6%	
Cc1cc(Br)ccc1NC(=S)NC1CCCC1	-23.9%	
COc1ccc(/C=N\NC(=O)c2sc(N)nc2C)cc1OC	42.8%	
CCOC(=O)C(C)n1cnc2c(nnn2-c2cccc(OC)c2)c1=O (centres undefined)	-28.3%	
